# Cy5 interf NS3h: Cy5 fluorescence quenchers or enhancers, artefact control for HCV NS3 helicase inhibitor project, biochemical, ChemBridge library, Cy5 readout | Cy5-dT15 DNA with NS3h, fluorescence interference; actives lie on both sides; signal over control mean, under 1 quenches | fluorescence interference ratio at 100 µM | hit rate 6% among 16,000 | AID 720488, 2013;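 active means compound fluorescence over control fluorescence at most 0.8, a quencher, or at least a set upper limit, an enhancer; inactive means ratio between 0.8 and the set upper limit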
# NS3h inh CB: HCV NS3 helicase inhibitors, primary screen, biochemical, fluorescence polarization, ChemBridge library. NS3h Cy5-dT15 DNA binding. inhibition, % at 100 µM. Hepatitis C virus NS3 helicase. hit rate 1.6% among 16,000;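 active means inhibition above the average over every tested compound plus 3 SD, cut at about 40% in these data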
# * hit, by the source's call. Shown are actives, neighbours in structure and some others; about 7.6% of the full set was active somewhere.
SMILES,Cy5 interf NS3h,NS3h inh CB
CC1CC(C)CN(C(=O)c2ccc(Cl)cc2)C1 (configuration not stated),1.05,-4.9
CCC(CC)NCc1cc(Br)ccc1OC,1.13,3.9
Cc1cc(=O)n2[nH]c(-c3cccc(F)c3)cc2n1,1.14,-8.2
COc1ccccc1NC(=O)c1ccc(C)o1,1.06,0.9
N/C(=N/OC(=O)c1cccc(Br)c1)c1ccncc1,0.887,7.6
Cc1ccc(S(=O)(=O)N=C2C=C(Cl)C(=O)C(Br)=C2)cc1,0.606*,33.7
Clc1ccccc1Cc1noc(-c2ccc(Br)cc2)n1,1.11,-1.8
Cc1ccsc1/C=C1\SC(=N)N(c2ccc3c(c2)OCO3)C1=O,1.47*,48.9*
COc1cc(/C=C2/SC(=S)N(C)C2=O)cc(Br)c1OCc1ccc(F)cc1,1.05,-3.3
COc1ccc(/C=N\n2cnnc2)cc1Br,1,-14.7
O=S(=O)(c1cccc2ccccc12)n1cnc2ccccc21,0.901,26.8
COc1ccc(-n2nc3cc(C)c(NC(=O)c4cccs4)cc3n2)cc1,0.955,14.7
O=[N+]([O-])c1cccc(N=Cc2ccc[nH]2)c1,0.68*,9.6
O=C(Nc1ccc(S(=O)(=O)N2CCCCCC2)cc1)c1ccc(F)cc1,0.86,1.7
Cc1cccc(NC(=O)CSc2cc(Cl)ccc2Cl)c1,0.99,6.1
O=C1NC(=S)N/C1=C/c1ccc(O)c(Cl)c1,0.984,-3.9
COc1cc(C=O)cc2c1OC1(C=C2)N(C)c2ccccc2C1(C)C (configuration not stated),1.06,4.1
COc1ccc(NC(=O)/C(C#N)=C\c2ccc(-c3ccccc3[N+](=O)[O-])o2)cc1,1.05,13.5
CC(C)CN(CC(C)C)S(=O)(=O)c1ccc(C(=O)N2CCOCC2)cc1,0.932,0.3
CC(=O)Nc1ccc(C(=O)Nc2ccc([N+](=O)[O-])cc2)cc1,0.742*,-4.0
Cc1cc(C)cc(N2C(=O)/C(=C/c3ccc(O)c(Cl)c3)C(=O)NC2=S)c1,0.959,24.8
COc1ccc2oc(=O)c(C(=O)Nc3cc(Cl)ccc3OC)cc2c1,1.03,-1.0
O=C(COc1ccccc1Cl)NNC(=O)c1ccccc1I,1.04,11.9
COCCNC(=O)c1ccc(CN(c2ccccc2)S(C)(=O)=O)cc1,0.722*,17.7
CCC(C)c1ccc(OCc2nnc(NC(=O)Nc3ccccc3)s2)cc1 (configuration not stated),1,10.9
SMILES,Cy5 interf NS3h,NS3h inh CB
O=C(O)CN1C(=O)/C(=C/c2ccccc2OCc2ccc([N+](=O)[O-])cc2)SC1=S,1.12,24.5
COc1cc(C=C2C(=O)NC(=S)NC2=O)cc(Br)c1OCCOc1ccc(C)c(C)c1,0.955,35.5
O=C(Nc1ccc(I)cc1)C1c2ccccc2Oc2ccccc21,1.08,-3.0
C/C(C=O)=C\c1ccc(/C=C(C)/C=C2/SC(=S)N(c3ccccc3)C2=O)cc1,1.05,-17.6
O=C(CCC(=O)OCC(F)(F)C(F)F)Nc1ccc(Cl)cc1Cl,0.776*,7.7
O=C(Nc1ccncc1)Nc1ccccn1,1.01,4.7
CCC(=O)Nc1ccc(S(=O)(=O)N2CCCCCC2)cc1,0.737*,-8.6
CC(=O)c1ccc(Oc2ccc([N+](=O)[O-])cc2)cc1,0.638*,9.6
Cc1ccc(C2(C)N(O)C(C)C(c3ccccc3)=[N+]2[O-])o1 (configuration not stated),0.949,30.8
O=C(NC(=S)Nc1ccc2oc(-c3cc(I)ccc3Cl)nc2c1)c1ccco1,1.05,-19.0
CS(=O)(=O)N(Cc1ccc(C(=O)NCCSc2ccccn2)cc1)c1ccccc1,1.06,17.9
COc1ccccc1NC(=O)COc1ccc(C)c(C)c1,0.894,11.5
COCCCNC(=O)c1ccc(N(C)S(=O)(=O)c2ccccc2)cc1,1.11,3.5
CN(C)c1ccc(/C=N\N2C(=O)/C(=C/c3ccc(N(C)C)cc3)SC2=S)cc1,0.973,-5.0
CC(=O)c1ccc(N2C(=O)C3C4C=CC(O4)C3C2=O)cc1 (configuration not stated),0.878,6.8
O=C(CC1S/C(=N/N=C\c2ccco2)NC1=O)Nc1cccc(Cl)c1Cl (configuration not stated),1.12,-3.4
COc1ccccc1C(=O)Nc1ccc(Br)cc1,0.913,0.4
COc1ccc2oc(C)c(C(C)=O)c2c1,0.74*,15.9
CCCCOc1ccc(NC(=O)CCSc2nccn2C)cc1,0.69*,14.1
Cc1ccc2nsnc2c1NC(=O)S(=O)(=O)c1ccccc1,1,-1.6
Cc1ccc(NC2=NS(=O)(=O)c3cc([N+](=O)[O-])ccc32)cc1,1.08,5.0
CCN(CC)C(=O)CN(c1ccc(C)cc1)S(C)(=O)=O,1.03,-0.6
CCOC(=O)C1=C(C)N=c2s/c(=C\c3ccc([N+](=O)[O-])o3)c(=O)n2C1c1ccc(OCC)cc1 (configuration not stated),0.865,-6.5
CCCCCC12CCC(O)(CC1)C/C2=N\NS(=O)(=O)c1ccc(C)cc1,0.728*,19.8
O=C(Nc1ccc(-c2cnc(-c3ccc(NC(=O)c4ccccc4Cl)cc3)nc2)cc1)c1ccccc1Cl,0.718*,15.9
SMILES,Cy5 interf NS3h,NS3h inh CB
O=C1/C(=C/c2ccc(I)o2)SC(=S)N1Cc1ccccc1,0.657*,6.8
Cc1ccc2nsnc2c1NC(=O)c1ccc(-c2ccc([N+](=O)[O-])cc2)o1,0.884,-3.5
O=C1NC(=S)S/C1=C/c1ccc(-c2ccc([N+](=O)[O-])cc2Br)o1,0.987,32.2
O=C(COc1ccccc1Cl)Nc1c[nH]c(=O)[nH]c1=O,1.3*,-37.0
COC(=O)C1=C(C(=O)OC)SC(=C2C(=S)C(C)(C)N(C(=O)c3cccc(F)c3)c3c(OC)cccc32)S1,1.05,6.3
COc1ccc(C(=O)Nc2ccc(C)c(Cl)c2)cc1OC,0.734*,18.6
CC(C)c1ccc(/C=C(\NC(=O)c2ccccc2)C(=O)NC2CCS(=O)(=O)C2)cc1 (configuration not stated),0.857,9.7
CC(=O)Nc1ccc(S(=O)(=O)NC(c2ccccc2)c2ccccc2)cc1,1.12,12.4
COc1cc(/C=C2\C(=O)NN(c3ccccc3)C2=O)ccc1OCC(=O)O,1.06,10.9
COc1cc(/C=N\n2cnnc2)cc(OC)c1O,0.671*,1.2
CCOc1ccc(N(CC(=O)N2CCOCC2)S(C)(=O)=O)cc1,0.753*,15.9
CCOc1ccc(NC(=O)c2c(Cl)cccc2Cl)cc1,1.04,0.8
CCC1=NN(C(=O)c2ccccc2)C(O)(c2ccc(Br)cc2)C1 (configuration not stated),0.763*,9.9
Clc1cccc(Nc2nc3c(s2)CCCC3)c1,0.757*,16.4
COc1cc(NC(=O)C(F)(F)F)c(Cl)cc1NC(=O)c1ccccc1,0.932,42.7*
O=C(CCN1C(=O)/C(=C/c2ccc(Cl)cc2)SC1=S)Nc1nccs1,1.03,12.9
O=C(Nc1ccc([N+](=O)[O-])cc1)C1C(c2ccccc2)C1(Cl)Cl (configuration not stated),0.991,14.0
CCC1=NN(C(=O)c2cccc(O)c2)C(O)(c2ccncc2)C1 (configuration not stated),0.997,-4.3

# Source: PubChem (Milwaukee Institute for Drug Discovery)
